By AC50 is commonly meant the concentration at which the activity in the assay is half-maximal.

Inconclusive results are not listed. Activity calls are given as the source filed them. How the source made its calls, unless noted: active means hit-call score of the fitted dose curve at least 0.9, where 1 is the maximum; inactive means score below 0.9.

Assay [1] concerns the target Glucocorticoid receptor (Homo sapiens) (UniProt P04150). The assay can be described thus: ATG_GR_TRANS: Attagene TRANS-FACTORIAL HepG2 Assay for human Glucocorticoid Receptor (GR) (AID 2282978; active means hit-call score of the fitted dose curve at least 0.9, where 1 is the maximum;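 further: activators score as hits since higher reporter transcript over DMSO is fitted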). As to conditions: HepG2 Attagene TRANS GR reporter, mRNA transcription. The method, boiled down:
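After 24 h incubation with test chemical, transfected HepG2 cells were lysed for RNA; reporter cDNA was amplified, FAM-labelled, HpaI-digested and sized on a capillary analyser. Signal gain relative to DMSO was scored.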

The target of assay [2] is Oxysterols receptor LXR-alpha (Homo sapiens) (UniProt Q13133). Description: ATG_LXRa_TRANS: Attagene TRANS-FACTORIAL HepG2 Assay for human Liver X Receptor alpha (LXRa) (AID 2282980; active means hit-call score of the fitted dose curve at least 0.9, where 1 is the maximum). The note with it: HepG2 Attagene TRANS reporter, LXRa transactivation. The method, boiled down:
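Transient HepG2 transfectants, 24 h dosing, RT-PCR/CE mRNA reporter quantitation; gain-of-signal vs DMSO.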

In assay [3] the target is Oxysterols receptor LXR-beta (Homo sapiens) (UniProt P55055). Description: ATG_LXRb_TRANS: Attagene TRANS-FACTORIAL HepG2 Assay for human Liver X Receptor beta (LXRb) (AID 2282981; active means hit-call score of the fitted dose curve at least 0.9, where 1 is the maximum). The note with it: HepG2 Attagene TRANS GAL4-LXRb reporter, mRNA. The method, boiled down:
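Cells: HepG2, transiently transfected with GAL4-UAS reporter units plus LXRb-Gal4 fusion. Treatment: 24 h. Detection: reporter mRNA by RT-PCR, 6-FAM labelling, HpaI digestion, capillary electrophoresis.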

In assay [4] the target is Hepatocyte nuclear factor 4-alpha (Homo sapiens) (UniProt P41235). The assay can be described thus: ATG_HNF4a_TRANS: Attagene TRANS-FACTORIAL HepG2 Assay for human Hepatocyte Nuclear Factor 4 alpha (HNF4a) (AID 2282982; active means hit-call score of the fitted dose curve at least 0.9, where 1 is the maximum). The note with it: HepG2 HNF4a transactivation reporter, mRNA readout. The method, boiled down: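 Transfected HepG2 reporter cells are dosed for 24 h; reporter RNA is reverse-transcribed, amplified, fluorescently labelled and HpaI-digested before CE sizing. Positive-direction fit against DMSO.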

Assay [5] in a line: ATG_M_32_TRANS: Attagene TRANS-FACTORIAL HepG2 Assay for M32 Transcription Factor (Internal Marker) (AID 2282984; active means hit-call score of the fitted dose curve at least 0.9, where 1 is the maximum;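 further: transcript level of a background control reporter unit measured by RT-PCR and capillary electrophoresis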). As to conditions: HepG2 Attagene TRANS M32 internal marker reporter. The method in brief: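 Using transiently transfected HepG2 cells exposed to test chemicals for 24 h, reporter transcripts are converted to labelled cDNA fragments and quantified by capillary electrophoresis. DMSO defines the activity baseline.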

Assay [6] concerns the target Transcriptional activator Myb (Homo sapiens) (UniProt P10242). Description: ATG_Myb_CIS: Attagene CIS-FACTORIAL HepG2 Assay for human Myeloblastosis (Myb) Proto-Oncogene Transcription Factor (AID 2282986). The note with it: HepG2 Attagene CIS-FACTORIAL Myb reporter transcription; actives raise or lower the signal. The method in brief:
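After 24 h of compound dosing, total RNA from transfected HepG2 cells is reverse-transcribed and the reporter sequences amplified, labeled and separated by capillary electrophoresis. Values come from bidirectional fitting against DMSO.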

Assay [7] can be described thus: ATG_NFI_CIS: Attagene CIS-FACTORIAL HepG2 Assay for human Nuclear Factor I (NFI) (AID 2282989). The note with it: HepG2 cis-regulatory reporter, NFI response element transcription; actives raise or lower the signal. The method, boiled down:
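HepG2 cells transiently transfected with cis-element-driven multiplexed reporter transcription units, dosed for 24 h. Reporter mRNA quantified by RT-PCR, fluorescent labelling, HpaI digestion and capillary electrophoresis; bidirectional fit versus DMSO baseline.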

The target in assay [8] is Myc proto-oncogene protein (Homo sapiens) (UniProt P01106). The assay can be described thus: ATG_Myc_CIS: Attagene CIS-FACTORIAL HepG2 Assay for human Myelocytomatosis (Myc) Proto-Oncogene Transcription Factor (AID 2282990). As to conditions: HepG2, Attagene cis-reporter transcription factor activity; actives raise or lower the signal. The method, boiled down:
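HepG2, transient MRTU transfection (cis promoters, endogenous TFs); 24 h dosing; TriZol RNA → oligo(dT) RT → PCR → 6-FAM primer extension → HpaI cut → CE. Bidirectional fit vs DMSO.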

Assay [9] is described as follows: ATG_NF_kB_CIS: Attagene CIS-FACTORIAL HepG2 Assay for human Nuclear Factor Kappa B (NF-kB) (AID 2282991). The note with it: HepG2 Attagene cis-factorial NF-kB reporter mRNA; actives raise or lower the signal. The method, boiled down: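 Fluorescence of labelled RT-PCR products separated by capillary electrophoresis gives reporter mRNA levels from transfected HepG2 cells exposed 24 h; values are fitted in both directions relative to DMSO.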

Assay [10] can be described thus: ATG_NRF2_ARE_CIS: Attagene CIS-FACTORIAL HepG2 Assay for human Nuclear Factor Erythroid 2 Related Factor 2 (NFR2) response to Antioxidant Response Elements (ARE) (AID 2282992). The note with it: HepG2 Attagene ARE/NRF2 reporter, transcription factor activity; actives raise or lower the signal. The method in brief: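 Multiplexed reporter mRNA profiling in HepG2 after a 24 h chemical exposure. Curves fitted in both directions relative to DMSO negative control.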

A short description of assay [11]: ATG_Oct_MLP_CIS: Attagene CIS-FACTORIAL HepG2 Assay for human Octamer-Binding Transcription Factor (Oct) (AID 2282993). As to conditions: HepG2 Attagene cis-factorial Oct reporter, mRNA; actives raise or lower the signal. The method in brief: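 HepG2 cells transiently transfected with cis-promoter-driven multiplexed reporter transcription units, dosed for 24 h. Reporter mRNA quantified by RT-PCR, fluorescent labelling, HpaI digestion and capillary electrophoresis; bidirectional fits versus DMSO baseline.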

The target of assay [12] is Cellular tumor antigen p53 (Homo sapiens) (UniProt P04637). The assay can be described thus: ATG_p53_CIS: Attagene CIS-FACTORIAL HepG2 Assay for human p53 Transcription Factor (AID 2282994). As to conditions: HepG2 p53 cis-element reporter, Attagene mRNA; actives raise or lower the signal. The method in brief:
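Multiplexed reporter mRNA assay in human HepG2 liver cells; cis-regulated units report endogenous factor activity. Values come from bidirectional curve fitting against DMSO negative control after 24 h treatment.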

In assay [13] the target is Bile acid receptor (Homo sapiens) (UniProt Q96RI1). The assay can be described thus: ATG_FXR_TRANS: Attagene TRANS-FACTORIAL HepG2 Assay for Farnesoid X Receptor (FXR) (AID 2282979; active means hit-call score of the fitted dose curve at least 0.9, where 1 is the maximum;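 further: hits raise reporter mRNA above DMSO so AC50 marks FXR activation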). The note with it: HepG2 Attagene TRANS FXR-GAL4 reporter transcription. The method in brief:
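Chimeric FXR-GAL4 activity in transiently transfected human HepG2 liver cells is scored as induction of reporter mRNA after 24 h of dosing. Detection uses RT-PCR with fluorescent labelling and capillary electrophoresis, with DMSO serving as baseline.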

Assay [14] is described as follows: ATG_M_06_TRANS: Attagene TRANS-FACTORIAL HepG2 Assay for M06 Transcription Factor (Internal Marker) (AID 2282983; active means hit-call score of the fitted dose curve at least 0.9, where 1 is the maximum). The note with it: HepG2 Attagene TRANS M06 internal marker reporter. The method, boiled down:
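Measured by capillary electrophoresis of fluorescently labelled RT-PCR products, this endpoint reflects reporter mRNA in HepG2 cells harbouring exogenous NR-GAL4 reporter constructs after 24 h exposure, with DMSO as baseline.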

The target in assay [15] is Nuclear receptor subfamily 4 group A member 2 (Homo sapiens) (UniProt P43354). Description: ATG_NURR1_TRANS: Attagene TRANS-FACTORIAL HepG2 Assay for human Nuclear Receptor Related Protein 1 (NURR1) (AID 2282985; active means hit-call score of the fitted dose curve at least 0.9, where 1 is the maximum). As to conditions: HepG2 Attagene TRANS reporter, mRNA readout. The method in brief:
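Cells: HepG2, transiently transfected. Exposure: 24 h. Detection: fluorescence of labelled RT-PCR products separated by capillary electrophoresis; upward fit versus DMSO.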

The target of assay [16] is Nuclear respiratory factor 1 (Homo sapiens) (UniProt Q16656). The assay can be described thus: ATG_NRF1_CIS: Attagene CIS-FACTORIAL HepG2 Assay for human Nuclear Respiratory Factor 1 (NRF1) Orphan Gene (AID 2282987). The note with it: HepG2 NRF1 cis-element reporter, Attagene multiplex; actives raise or lower the signal. The method, boiled down:
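Measured: fluorescent reporter-specific RT-PCR products from transfected HepG2 cells, separated by capillary electrophoresis. Exposure lasted 24 h. Analysis used bidirectional curve fitting with DMSO as negative control.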

Assay [17] is described as follows: BSK_3C_TissueFactor: BioMAP Diversity Plus: 3C Assay for Tissue Factor Biomarker Activity (AID 2282997). As to conditions: BioMAP 3C HUVEC, tissue factor biomarker readout; actives raise or lower the signal. The method in brief: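 Values derive from bidirectional curve fitting against DMSO of Tissue Factor ELISA signals, taken 24 h after dosing primary human umbilical vein endothelial cells.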

A short description of assay [18]: BSK_3C_uPAR: BioMAP Diversity Plus: 3C Assay for Urokinase-type plasminogen activator receptor (uPAR) Biomarker Activity (AID 2282998). As to conditions: BioMAP 3C HUVEC, uPAR biomarker ELISA; actives raise or lower the signal. The method, boiled down: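 Human umbilical vein endothelial primary cells were exposed to test chemical for 24 h. Cell-surface uPAR was then quantified by ELISA, and responses were fitted bidirectionally against DMSO as negative control and baseline.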
A general note: ELISA stands for enzyme-linked immunosorbent assay.

Chain of Oxysterols receptor LXR-alpha (Homo sapiens) (Q13133 whole entry, looked up): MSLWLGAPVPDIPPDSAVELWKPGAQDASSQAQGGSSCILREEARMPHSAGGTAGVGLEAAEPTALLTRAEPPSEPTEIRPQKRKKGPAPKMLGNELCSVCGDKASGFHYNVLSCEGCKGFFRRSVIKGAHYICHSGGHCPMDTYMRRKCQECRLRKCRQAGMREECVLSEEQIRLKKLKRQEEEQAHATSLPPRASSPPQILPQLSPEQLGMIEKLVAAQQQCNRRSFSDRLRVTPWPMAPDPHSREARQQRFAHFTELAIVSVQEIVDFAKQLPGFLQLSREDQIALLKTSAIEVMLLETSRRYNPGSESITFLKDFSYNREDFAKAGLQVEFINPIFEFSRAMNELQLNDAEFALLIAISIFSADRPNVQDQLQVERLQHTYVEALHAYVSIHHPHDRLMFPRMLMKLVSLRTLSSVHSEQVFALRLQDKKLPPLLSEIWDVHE
Chain of Oxysterols receptor LXR-beta (Homo sapiens) (P55055 whole entry, looked up, the tested form may be a part): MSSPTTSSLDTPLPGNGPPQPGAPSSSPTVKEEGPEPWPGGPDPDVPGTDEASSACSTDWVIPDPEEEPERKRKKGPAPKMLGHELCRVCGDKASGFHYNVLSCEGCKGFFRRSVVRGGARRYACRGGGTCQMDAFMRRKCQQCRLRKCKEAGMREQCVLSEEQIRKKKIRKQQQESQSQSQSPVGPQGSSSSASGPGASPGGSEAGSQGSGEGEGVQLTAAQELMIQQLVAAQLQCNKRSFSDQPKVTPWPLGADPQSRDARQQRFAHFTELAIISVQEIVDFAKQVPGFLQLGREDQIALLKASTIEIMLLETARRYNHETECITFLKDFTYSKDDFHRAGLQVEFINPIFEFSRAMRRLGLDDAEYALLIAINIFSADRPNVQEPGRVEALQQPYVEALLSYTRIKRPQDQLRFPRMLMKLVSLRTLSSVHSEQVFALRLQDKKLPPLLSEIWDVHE
Chain of Nuclear respiratory factor 1 (Homo sapiens) (Q16656 whole entry, looked up): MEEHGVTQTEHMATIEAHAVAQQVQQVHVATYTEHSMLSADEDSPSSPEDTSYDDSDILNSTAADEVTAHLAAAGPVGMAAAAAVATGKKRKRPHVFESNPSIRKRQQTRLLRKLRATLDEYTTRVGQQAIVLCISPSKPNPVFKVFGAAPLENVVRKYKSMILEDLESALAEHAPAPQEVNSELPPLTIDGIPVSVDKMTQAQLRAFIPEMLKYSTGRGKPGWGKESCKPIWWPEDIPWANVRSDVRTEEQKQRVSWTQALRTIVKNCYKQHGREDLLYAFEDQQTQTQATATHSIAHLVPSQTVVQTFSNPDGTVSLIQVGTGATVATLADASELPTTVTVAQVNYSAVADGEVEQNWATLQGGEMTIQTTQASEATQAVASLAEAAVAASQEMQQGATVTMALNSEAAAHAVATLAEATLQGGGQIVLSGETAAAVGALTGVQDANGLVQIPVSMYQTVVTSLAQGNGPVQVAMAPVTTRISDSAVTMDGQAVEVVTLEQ
Chain of Myc proto-oncogene protein (Homo sapiens) (P01106 whole entry, looked up): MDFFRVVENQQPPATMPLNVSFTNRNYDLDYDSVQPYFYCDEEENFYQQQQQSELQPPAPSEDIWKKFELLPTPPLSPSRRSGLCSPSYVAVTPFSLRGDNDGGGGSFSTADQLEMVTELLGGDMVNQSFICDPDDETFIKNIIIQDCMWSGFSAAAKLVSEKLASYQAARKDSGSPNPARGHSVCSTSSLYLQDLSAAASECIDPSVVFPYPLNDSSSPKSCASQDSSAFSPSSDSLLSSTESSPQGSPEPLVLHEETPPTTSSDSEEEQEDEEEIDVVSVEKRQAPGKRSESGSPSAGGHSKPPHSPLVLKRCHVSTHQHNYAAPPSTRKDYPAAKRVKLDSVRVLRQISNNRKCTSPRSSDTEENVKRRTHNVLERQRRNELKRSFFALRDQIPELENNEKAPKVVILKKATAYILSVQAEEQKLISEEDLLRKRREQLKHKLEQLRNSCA
Chain of Bile acid receptor (Homo sapiens) (Q96RI1 whole entry, looked up, the tested form may be a part): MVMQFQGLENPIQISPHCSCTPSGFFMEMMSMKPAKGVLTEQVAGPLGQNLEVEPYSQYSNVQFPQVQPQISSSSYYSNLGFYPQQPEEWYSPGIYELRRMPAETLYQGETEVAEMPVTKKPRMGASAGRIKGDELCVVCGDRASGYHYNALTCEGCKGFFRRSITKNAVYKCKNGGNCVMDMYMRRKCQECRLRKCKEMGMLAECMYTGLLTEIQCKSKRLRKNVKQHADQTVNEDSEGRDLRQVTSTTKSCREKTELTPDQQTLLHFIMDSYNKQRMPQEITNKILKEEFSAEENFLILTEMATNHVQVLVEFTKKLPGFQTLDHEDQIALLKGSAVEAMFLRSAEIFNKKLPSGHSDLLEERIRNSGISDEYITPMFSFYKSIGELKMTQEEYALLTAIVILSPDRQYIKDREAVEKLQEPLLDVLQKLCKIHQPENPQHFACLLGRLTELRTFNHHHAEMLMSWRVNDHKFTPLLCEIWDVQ
Chain of Glucocorticoid receptor (Homo sapiens) (P04150 whole entry, looked up): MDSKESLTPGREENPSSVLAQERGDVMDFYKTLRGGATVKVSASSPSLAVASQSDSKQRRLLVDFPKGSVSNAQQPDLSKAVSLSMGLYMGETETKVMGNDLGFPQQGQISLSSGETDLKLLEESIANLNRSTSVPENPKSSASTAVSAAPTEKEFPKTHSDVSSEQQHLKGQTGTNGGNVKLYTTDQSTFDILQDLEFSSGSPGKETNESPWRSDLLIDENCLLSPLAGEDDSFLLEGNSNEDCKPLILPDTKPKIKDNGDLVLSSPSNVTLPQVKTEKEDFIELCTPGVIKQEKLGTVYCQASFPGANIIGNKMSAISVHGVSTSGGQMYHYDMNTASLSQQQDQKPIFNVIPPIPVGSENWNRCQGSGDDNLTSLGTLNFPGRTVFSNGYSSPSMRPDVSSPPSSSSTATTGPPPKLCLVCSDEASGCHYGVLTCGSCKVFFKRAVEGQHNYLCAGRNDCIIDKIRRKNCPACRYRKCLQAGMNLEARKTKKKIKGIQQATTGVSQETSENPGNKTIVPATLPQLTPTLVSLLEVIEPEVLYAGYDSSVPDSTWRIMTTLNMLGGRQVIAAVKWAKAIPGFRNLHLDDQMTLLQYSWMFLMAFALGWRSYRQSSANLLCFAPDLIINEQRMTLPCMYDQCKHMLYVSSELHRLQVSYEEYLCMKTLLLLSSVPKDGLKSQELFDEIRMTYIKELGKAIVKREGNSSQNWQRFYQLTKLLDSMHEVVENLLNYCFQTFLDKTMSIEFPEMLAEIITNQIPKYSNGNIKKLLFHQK
Chain of Cellular tumor antigen p53 (Homo sapiens) (P04637 whole entry, looked up): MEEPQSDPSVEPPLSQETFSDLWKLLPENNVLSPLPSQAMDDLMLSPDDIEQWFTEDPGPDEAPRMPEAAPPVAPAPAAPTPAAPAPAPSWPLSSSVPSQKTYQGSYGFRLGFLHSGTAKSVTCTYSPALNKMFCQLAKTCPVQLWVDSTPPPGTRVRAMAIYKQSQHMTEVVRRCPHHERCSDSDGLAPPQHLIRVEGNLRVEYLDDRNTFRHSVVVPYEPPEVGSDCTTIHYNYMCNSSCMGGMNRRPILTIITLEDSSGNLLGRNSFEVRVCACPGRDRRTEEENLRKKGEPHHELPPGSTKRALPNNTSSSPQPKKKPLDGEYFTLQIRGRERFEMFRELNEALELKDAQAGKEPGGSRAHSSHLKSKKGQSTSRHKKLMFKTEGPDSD
Chain of Nuclear receptor subfamily 4 group A member 2 (Homo sapiens) (P43354 whole entry, looked up): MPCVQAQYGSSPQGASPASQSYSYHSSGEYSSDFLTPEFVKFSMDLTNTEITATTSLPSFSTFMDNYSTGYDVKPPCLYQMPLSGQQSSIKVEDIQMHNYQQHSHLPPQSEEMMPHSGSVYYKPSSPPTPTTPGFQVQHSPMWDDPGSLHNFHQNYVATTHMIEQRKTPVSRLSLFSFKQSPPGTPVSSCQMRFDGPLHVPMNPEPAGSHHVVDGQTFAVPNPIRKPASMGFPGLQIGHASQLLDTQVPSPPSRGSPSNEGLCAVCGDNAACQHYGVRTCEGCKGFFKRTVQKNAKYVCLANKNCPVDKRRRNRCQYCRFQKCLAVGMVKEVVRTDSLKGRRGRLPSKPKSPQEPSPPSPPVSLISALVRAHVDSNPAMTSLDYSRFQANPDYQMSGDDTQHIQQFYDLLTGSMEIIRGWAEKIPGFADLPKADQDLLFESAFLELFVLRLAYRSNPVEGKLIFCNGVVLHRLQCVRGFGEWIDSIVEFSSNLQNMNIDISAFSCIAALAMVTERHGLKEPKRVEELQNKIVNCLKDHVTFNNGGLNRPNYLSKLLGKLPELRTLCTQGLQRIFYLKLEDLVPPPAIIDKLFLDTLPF
Chain of Transcriptional activator Myb (Homo sapiens) (P10242 whole entry, looked up): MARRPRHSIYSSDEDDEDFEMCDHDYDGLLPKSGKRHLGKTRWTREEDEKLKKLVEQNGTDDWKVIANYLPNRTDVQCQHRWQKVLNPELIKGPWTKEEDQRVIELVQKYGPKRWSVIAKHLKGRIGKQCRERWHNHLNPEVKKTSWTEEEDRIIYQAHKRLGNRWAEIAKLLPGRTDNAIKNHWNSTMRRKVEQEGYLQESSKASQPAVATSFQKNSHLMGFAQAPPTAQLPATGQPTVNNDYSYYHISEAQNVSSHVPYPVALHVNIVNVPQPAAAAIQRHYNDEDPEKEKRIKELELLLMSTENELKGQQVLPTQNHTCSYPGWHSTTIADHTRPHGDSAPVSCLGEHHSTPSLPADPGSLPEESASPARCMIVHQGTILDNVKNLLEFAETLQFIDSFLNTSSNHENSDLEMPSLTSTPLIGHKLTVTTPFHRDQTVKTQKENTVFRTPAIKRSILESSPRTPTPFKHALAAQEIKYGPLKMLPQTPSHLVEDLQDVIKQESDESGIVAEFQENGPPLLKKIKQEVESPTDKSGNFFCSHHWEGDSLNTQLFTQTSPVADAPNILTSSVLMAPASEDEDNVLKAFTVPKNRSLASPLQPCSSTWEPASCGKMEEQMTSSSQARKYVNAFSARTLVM

For `CC(C)(CO)COC(=O)C(C)(C)CO`, the call in assay [1], in [2], in [3], in assay [4], in assay [5] and in assay [6] was inactive. For the same molecule, the outcome in assay [7], in assay [8], in assay [9], in [10], in assay [11] and in assay [12] was inactive.

Regarding `CC12CCC(CC1)C(C)(C)O2`, the call in assay [1], in [13], in [4], in [14], in assay [15] and in assay [6] was inactive. Moreover, the result in [16], in assay [7], in assay [8], in assay [10], in assay [11] and in [12] was inactive.

`CCC(C)C(=O)OC` (configuration not stated): the molecule was classed as inactive in assay [1], in assay [13], in [4], in assay [6], in assay [16] and in [7]. The result in assay [8], in assay [9], in assay [11] and in assay [12] was inactive.

For the molecule `COc1ccc(C(=O)c2ccccc2)c(O)c1`, the call in assay [1], in assay [13], in [3], in [14], in assay [5] and in assay [15] was inactive. Also, the molecule was called inactive in [6], in assay [16], in assay [7], in assay [8], in [12] and in assay [17]. Further, the outcome in assay [18] was inactive. For the same molecule, the AC50 in [9] was 168 µM (active).

As for `CCCCCCCCCC(C)=O`, the outcome in [1], in assay [2], in assay [3], in [5], in [15] and in assay [6] was inactive. Moreover, the molecule was classed as inactive in assay [7], in [8], in [10], in assay [11] and in assay [12].

On to `Nc1nc(N)nc(-c2ccccc2)n1`, for which the result in assay [1], in assay [2], in assay [3], in assay [4], in assay [14] and in assay [5] was inactive. Further, the result in [6], in assay [7], in assay [8], in [9], in [11] and in assay [17] was inactive. In addition, the outcome in [18] was inactive.

For `CC/C=C\C/C=C\C/C=C\CCCCCCCC(=O)OC`, the outcome in assay [1], in [13], in assay [4], in assay [5], in [15] and in assay [6] was inactive. The molecule was classed as inactive in assay [16], in [7], in assay [8] and in [12]. Moreover, the AC50 in assay [9] is 32.4 µM (active); in assay [10], 48.1 µM (active); in [11] it was 135 µM (active); in [17] it was 13.5 µM (active); in assay [18], 31.6 µM (active).

`CCOC(=O)[C@H](O)[C@@H](O)C(=O)OCC`: the outcome in assay [1], in assay [2], in assay [3], in [4], in assay [15] and in [6] was inactive. Besides, the outcome in assay [7], in assay [8], in [9], in assay [11] and in assay [12] was inactive.

For `C=CC(=O)O[C@H]1C[C@@H]2CC[C@@]1(C)C2(C)C`, the result in [1], in assay [2], in assay [3], in [4], in assay [14] and in [15] was inactive. In addition, the call in [6], in assay [16], in [7], in assay [11] and in assay [12] was inactive. Also, the AC50 in assay [8] was 167 µM (active); in [9] it was 181 µM (active); in assay [10], 32.1 µM (active).

The record behind these values is PubChem BioAssay (EPA / NIEHS).
